Shown is part of a subset that was picked to be rich in hits.
FECH block: inhibitors of human ferrochelatase. P22830. purified FECH, Ni-mesoporphyrin absorbance 550 nm. calls only at 10 µM (by protocol). 20,000 tested, 3.3% active. AID 1671448;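 active = enzyme reaction rate more than 3 SD below the solvent-only control wells on the same plate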;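 also: lower slope than DMSO wells means FECH inhibition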
Target sequence (P22830 whole entry, looked up): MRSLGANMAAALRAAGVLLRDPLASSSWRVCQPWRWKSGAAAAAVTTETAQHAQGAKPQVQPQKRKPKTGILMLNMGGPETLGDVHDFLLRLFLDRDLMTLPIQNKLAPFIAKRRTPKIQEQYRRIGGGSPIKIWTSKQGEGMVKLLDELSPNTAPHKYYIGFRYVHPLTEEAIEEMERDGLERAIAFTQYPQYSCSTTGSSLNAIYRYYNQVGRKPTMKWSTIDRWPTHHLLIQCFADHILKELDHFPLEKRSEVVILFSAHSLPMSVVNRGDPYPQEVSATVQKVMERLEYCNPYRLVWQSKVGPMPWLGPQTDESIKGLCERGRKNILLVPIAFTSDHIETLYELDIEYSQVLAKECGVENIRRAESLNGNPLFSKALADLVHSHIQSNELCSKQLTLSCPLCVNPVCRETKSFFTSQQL
* marks the source's active call; other numbers are inactive results; i = inactive; + = active, no number.

SMILES	FECH block
Cc1ccc(-n2ncc3c(-n4nc(C)cc4NC(=O)c4ccc(C(C)(C)C)cc4)ncnc32)c(C)c1	i
Cc1ccc(Nc2nc(NCc3ccco3)nc3c2cnn3-c2ccccc2)cc1C	i
CN(Cc1ccoc1)C(=O)c1cn(Cc2cccc(C(F)(F)F)c2)nn1	i
Cc1nn(C)c(C)c1CN(C(=O)c1ccc(Cn2cnnn2)cc1)C1CC1	i
CCC(=O)Nc1ccc(Nc2nc(C)cc(Nc3ccccc3)n2)cc1	i
CCSCC(C)NCc1nc(-c2ccccc2C)no1 (centres undefined)	i
CN1CCCC(CCNC(=O)CCC(=O)N2CCCCCC2)C1 (centres undefined)	i
CC(c1ccncn1)N(C)C(=O)c1cccc(C#CC(C)(C)O)c1 (centres undefined)	i
CNC(=O)C1CCC(Cn2c(=O)c3sccc3n(CC(=O)NC(C)C)c2=O)CC1 (centres undefined)	i
CS(=O)(=O)N1CCN(c2cc(-c3cccc(F)c3)ncn2)CC1	i
Cc1ccccc1CNC(=O)c1cccn1-c1nnc(N2CCCCC2)s1	i
CCc1nc(OCC(=O)NCc2ccc(OC(C)C)cc2)c2c(C)c(C)oc2n1	i
COc1ccc(Nc2c(-c3ccc4c(c3)CCCC4)c(=O)c2=O)c(OC)c1	+
CCC1=NOC(Cn2cnc(-c3ccccc3)c2-c2c(C)nn(C)c2Cl)C1 (centres undefined)	i
Cc1cnc(-c2nc(C(C)C)nn2-c2cccc3cccnc23)cn1	i
Cc1ccc2c(C)c(C(=O)N3CCCN(c4ncccn4)CC3)oc2c1	i
O=C(CCc1ccccc1)Nc1nc2n(n1)C(c1c(F)cccc1Cl)C=C(c1ccccc1)N2 (centres undefined)	+
COc1ccc(Cl)cc1S(=O)(=O)N1CCN(c2cc(-c3ccc(F)cc3)ncn2)CC1	i
Cc1cccc(NCc2nc3nc(C)c(Cc4ccc(Cl)cc4)c(=O)n3[nH]2)c1C	+
Cc1ccccc1CSc1ncc(Cl)c(C(=O)NCCc2ccc(S(N)(=O)=O)cc2)n1	i
CC(C)CCNC(=O)c1nc[nH]c1C(=O)NCC1CC1	i
COc1ccccc1-n1nc(C(C)C)nc1Cc1cc(C)no1	i
CCc1cccc(NC(=O)CN2CCCN(Cc3ccc(OC)cc3)S2(=O)=O)c1	i
COCCCn1cnc(-c2ccccc2)c1-c1cc2c(cc1OC)OCCCO2	i
CCOc1ccc(S(=O)(=O)NCCn2c(C(F)(F)F)nc3cccnc32)cc1	+
SMILES	FECH block
CCCCc1ccc(Nc2nc(SC)nc(-c3ccc(C)cc3)c2C#N)cc1	i
O=C(NCC1CCCN(Cc2ccccn2)C1)c1nc2ccccc2[nH]1 (centres undefined)	i
CN(C)C(C(=O)NCC1(O)CCCCC1)c1cccc(F)c1 (centres undefined)	+
O=C(NCc1ccccc1)c1nc[nH]c1C(=O)NCc1cccnc1	i
COc1cc(NC(=O)CSc2cc(Oc3cc(C)cc(C)c3)ncn2)cc(OC)c1	+
Cc1ccccc1Cn1cc(C(=O)Nc2ccccc2)ccc1=O	i
CCc1c(C)nc2ncnn2c1Sc1ccc(NC(=O)c2ccccc2)cc1	i
O=C(CSCc1ccccc1Cl)NCc1nc(-c2cccnc2)no1	i
CN(Cc1nc(C2CC2)no1)C1CCN(C(=O)c2ccncc2)CC1	i
CCOC(=O)c1cc2ccsc2n1CC(=O)N(CC)c1cccc(C)c1	i
CCc1cccc(C)c1NC(=O)CN1CCCN(Cc2ccc(C)cc2)S1(=O)=O	i
CCOC(=O)c1cc2ccsc2n1CC(=O)Nc1c(C)cc(C)cc1C	+
CCCc1c(C)nc2ncnn2c1Sc1ccc(NC(=O)c2ccc(F)cc2)cc1	i
FC(F)Sc1ccc(Nc2nc(N3CCOCC3)nc3c2cnn3-c2ccccc2)cc1	+
Cc1cc(C)n(-c2cc(Nc3ccc(Cl)cc3)ncn2)n1	i
O=C(NCCc1ccccc1)N1CCCCC1CCn1ccnc1 (centres undefined)	i
Cc1cc(C)n2nc(CN(C(=O)C(C)C)c3ccc(F)cc3)nc2n1	i
COC(=O)CN(C)Cc1cccc(C(=O)Nc2nccs2)c1	i
CCc1nc(CNC(=O)CCn2c(C)cc3ccccc32)cs1	i
CCOC(=O)CCc1c(C)nc2nc(CNc3ccccc3OCC)[nH]n2c1=O	i
O=C1N(Cc2ccc(F)c(F)c2)CCCC1(O)CNCCc1cn[nH]c1 (centres undefined)	i
O=C1N(Cc2ccc(F)cc2)CCCC1(O)CN1CCN(c2cnccn2)CC1 (centres undefined)	i
COCc1ccc(C(=O)N(C)Cc2ccc3ncccc3c2)o1	i
COC(=O)[C@@H]1C[C@@H](O)CN1C(=O)CCc1c[nH]c2ccccc12	i
CCOc1ccccc1N(Cc1nc2nc(C)cc(=O)n2[nH]1)C(=O)c1ccccc1F	i
SMILES	FECH block
Cc1c(Cl)cccc1NCc1nc2nc(C(C)C)cc(=O)n2[nH]1	+
COCCCNc1nc(Nc2cccc(OC)c2)c2cnn(-c3ccccc3)c2n1	i
CN(C)C1CCCN(C(=O)c2csc(-c3cccs3)n2)CC1 (centres undefined)	i
O=C(CN1C(=O)c2cccnc2Sc2ccccc21)NCCc1ccco1	i
CC(=O)N[C@H]1C[C@@H](c2cc(C)cc(F)c2)O[C@@H](C2CCCCC2)C1	i
Cc1ccc(C(=O)N(Cc2nc3nc(C)cc(C)n3n2)c2ccc(Cl)cc2)cc1	i
CCCc1cc(=O)n2[nH]c(CNc3c(C)cccc3C)nc2n1	i
CCc1oc2ccccc2c1-c1nccn1CCN(C)C	i
Cc1oc(-c2ccccc2Cl)cc1C(=O)NCCc1cnc[nH]1	+
CSc1cccc(NC(=O)CN2CCN(Cc3ccccc3C)S2(=O)=O)c1	+
Cc1ccc(NS(=O)(=O)c2cc(N3C(=O)CCS3(=O)=O)ccc2C)cc1	i
CC(C)CN(CC(C)C)c1ncc(NS(=O)(=O)c2ccccc2)cc1C(=O)O	i
CNCC(=O)NCCc1nc(-c2ccccn2)no1	i
CN1CC(=O)N(CC(=O)Nc2ccc(F)c(Cl)c2)c2ccccc2C1=O	+
O=C(CN1C(=O)C2CCCCN2C(=O)c2ccccc21)N1CCN(Cc2ccccc2)CC1 (centres undefined)	i
COc1ccc(-c2nccn2Cc2scnc2-c2ccccc2)cc1O	i
COc1ccc(S(=O)(=O)N2CCN(c3nc(C)cc(Nc4ccc(C)cc4)n3)CC2)cc1OC	i
CN(C)c1nc(Nc2ccc3c(c2)OCO3)c2cnn(-c3ccccc3)c2n1	i
Cc1c(Cl)cccc1NCc1nc2nc3c(c(=O)n2[nH]1)CCC3	+
CCc1nc(NC(=O)NCc2ccc(Cl)cc2Cl)nn1C	i
Cn1c(=O)c(C2CC(=O)NCc3nc4ccccn4c32)cc2ccccc21 (centres undefined)	i
Cc1cc(C)cc(S(=O)(=O)Nc2cnc(N(CC(C)C)CC(C)C)c(C(=O)O)c2)c1	i
CCn1cc(CN(C(=O)c2nccc3ccccc23)C(C)C)cn1	i
CCOC(=O)c1cc2ccsc2n1CC(=O)Nc1ccc(F)cc1	i
CCc1c(C)nc(SCc2nc(-c3ccc(C)cc3)oc2C)[nH]c1=O	i
Cc1cc(Cl)ccc1Nc1c(-c2ccc3c(c2)CCCC3)c(=O)c1=O	i
CC(=O)NC(C)c1ccc(-c2ccn[nH]2)cc1 (centres undefined)	i
CCCc1cc(Sc2ccc(NC(=O)c3ccccc3OCC)cc2)n2ncnc2n1	i

Screens deposited in PubChem BioAssay by Corson Lab, School of Medicine, Indiana University.
